Data published in PubChem BioAssay AID1159580 (chemical genetic matrix, 2015).
Hit rate of the full screen: of about 5,500 compounds, about 2,000 (36%) were called active. Another 18% or so got no clear call; they are omitted. Cut-off read from the data, not from the text of the source: active = normalized growth mostly below about 0.91 (no sharp cut-off); inconclusive = no clear call, values can overlap the other calls; inactive = mostly above about 0.92. Some of the results follow.

Test: chemical genetic growth profiling, strain panel (AID 1159580);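 note: tested at 20 µM; growth read once vehicle control cultures reached saturation at 30 °C; 1 = growth at the plate median or of vehicle wells; lower values mean less growth of the strain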
Conditions: S. cerevisiae deletion strains, growth OD

Measured: normalized growth

COC1CC(OC2CCC3(C)C(CCC4C3CCC3(C)C(C5=CC(=O)OC5)C(OC(C)=O)CC43O)C2)OC(C)C1O (configuration not stated)
inactive: locus YAL021C, strain ccr4, hits give low values 0.998 | locus YAL026C, strain drs2, hits give low values 1.02 | locus YAL030W, strain snc1, hits give low values 1.01 | locus YBL061C, strain skt5, hits give low values 1.02 | locus YBR009C, strain hhf1, hits give low values 1.02 | locus YBR023C, strain chs3, hits give low values 1.02 | locus YBR171W, strain sec66, hits give low values 1.03 | locus YBR231C, strain swc5, hits give low values 1.02 | locus YBR279W, strain paf1, hits give low values 1.01 | locus YCL011C, strain gbp2, hits give low values 1.02 | locus YCL016C, strain dcc1, hits give low values 1.01 | locus YCL061C, strain MRC1, hits give low values 1.02 | locus YCL069W, strain vba3, hits give low values 1.02 | locus YCR088W, strain abp1, hits give low values 1.02 | locus YDL005C, strain med2, hits give low values 1.03 | locus YDL040C, strain nat1, hits give low values 1.01 | locus YDR001C, strain nth1, hits give low values 1.02 | locus YDR069C, strain doa4, hits give low values 1.01 | locus YDR137W, strain rgp1, hits give low values 1 | locus YDR159W, strain sac3, hits give low values 1.04 | locus YDR195W, strain ref2 1.03 | locus YDR297W, strain sur2, hits give low values 1.03 | locus YDR334W, strain swr1, hits give low values 1.03 | locus YDR335W, strain msn5, hits give low values 1.03 | locus YDR392W, strain spt3, hits give low values 0.984 | locus YEL003W, strain gim4, hits give low values 1.02 | locus YEL037C, strain rad23, hits give low values 1.02 | locus YEL061C, strain CIN8 (second series), hits give low values 1.02 | locus YER015W, strain faa2, hits give low values 1.02 | locus YER016W, strain bim1, hits give low values 1.02 | locus YER111C, strain swi4, hits give low values 1.03 | locus YER155C, strain BEM2 (second series), hits give low values 1.03 | locus YFR010W, strain ubp6, hits give low values 1.03 | locus YGL167C, strain pmr1, hits give low values 1.02 | locus YGL173C, strain kem1, hits give low values 1.03 | locus YGL227W, strain vid30, hits give low values 1.02 | locus YGL240W, strain doc1, hits give low values 1.01 | locus YGL253W, strain hxk2, hits give low values 1.03 | locus YHR013C, strain ard1, hits give low values 1.03 | locus YHR027C, strain rpn1, hits give low values 1.03 | locus YHR142W, strain chs7, hits give low values 1.02 | locus YJL092W, strain hpr5, hits give low values 1.03 | locus YJL095W, strain BCK1 (second series), hits give low values 1.01 | locus YJL115W, strain asf1, hits give low values 1.03 | locus YJL129C, strain trk1, hits give low values 1.02 | locus YJL154C, strain vps35, hits give low values 1.02 | locus YJL164C, strain tpk1, hits give low values 1 | locus YJL166W, strain qcr8, hits give low values 1.03 | locus YJL187C, strain SWE1, hits give low values 1.01 | locus YKL160W, strain elf1, hits give low values 1.01 | locus YKR026C, strain gcn3, hits give low values 1.02 | locus YKR091W, strain srl3, hits give low values 1.01 | locus YLL001W, strain dnm1, hits give low values 1.02 | locus YLL026W, hits give low values 1.02 | locus YLL041C, strain sdh2, hits give low values 1.02 | locus YLR027C, strain aat2, hits give low values 1.01 | locus YLR221C, strain rsa3, hits give low values 1.03 | locus YLR258W, strain gsy2, hits give low values 1.01 | locus YLR262C, strain YPT6 (second series), hits give low values 1.04 | locus YLR320W, strain mms22, hits give low values 1.01 | locus YLR342W, strain FKS1, hits give low values 1.02 | locus YLR357W, strain rsc2, hits give low values 1.06 | locus YLR370C, strain arc18, hits give low values 1.02 | locus YLR384C, strain iki3, hits give low values 1.02 | locus YML120C, strain ndi1, hits give low values 1.01 | locus YMR058W, strain fet3, hits give low values 1.04 | locus YMR125W, strain sto1, hits give low values 1.02 | locus YMR129W, hits give low values 1.01 | locus YMR205C, strain PFK2, hits give low values 1.01 | locus YMR231W, strain pep5, hits give low values 1.02 | locus YNL071W, strain lat1, hits give low values 1.02 | locus YNL209W, strain ssb2, hits give low values 1.01 | locus YNL248C, strain rpa49, hits give low values 0.939 | locus YNL322C, strain KRE1 (second series), hits give low values 1.03 | locus YNR049C, strain mso1, hits give low values 1.01 | locus YOR001W, strain rrp6, hits give low values 1.02 | locus YOR070C, strain gyp1, hits give low values 1.03 | locus YOR080W, strain dia2, hits give low values 1.02 | locus YOR083W, strain WHI5, hits give low values 1 | locus YOR106W, strain vam3, hits give low values 1.01 | locus YOR265W, strain rbl2, hits give low values 1.01 | locus YOR270C, strain vph1, hits give low values 1.02 | locus YOR290C, strain snf2, hits give low values 0.986 | locus YPL051W, strain arl3, hits give low values 1.01 | locus YPL078C, strain atp4, hits give low values 1.01 | locus YPL106C, strain sse1, hits give low values 1.01 | locus YPL240C, strain hsp82, hits give low values 1.02
